Hits are enriched below; roughly 3.9% of the tested compounds scored in any of these assays.
HepG2 tox: HepG2 cytotoxicity, counter-screen for TGF-b inhibitors; HepG2 CAGA-GFP viability, ATP luminescence, 18 h; Potency, µM (highest dose often 46.1 µM), without a hit: at the top dose activity change, negative = cytotoxicity, hits mostly cytotoxic; 410,000 compounds, 0.76% hits
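CellTiter-Glo luminescence gave cytotoxicity after 18 hours at 37 degrees C. The cells were HepG2 CAGA-GFP in 1% FBS DMEM, stimulated with 500 pg/mL TGF-beta after compound addition. %Activity was normalised to no-cell wells (complete cell-killing) and DMSO (no toxicity), and curves were fitted and classified.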
TGFb SMAD3 inh: inhibitors of TGF-b signaling | 410,000 compounds, 1.2% hits | Potency, µM (doses to about 46.1 µM), for inactives: at the highest dose activity, negative = inhibition, most hits filed as inhibitors | HepG2 CAGA-GFP TGF-b/SMAD3 reporter, GFP fluorescence, 18 h; TGF-beta stimulated, 500 pg/mL final | AID 588855; also: % is scaled to controls: 0 for no effect and ±100 for the full control effect; nearly all actives have a fitted effect of over 65% in size
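HEPG2 CAGA-GFP reporter cells (1000/well, DMEM with 1% FBS) received compounds, then recombinant TGF-beta at 500 pg/mL final for 18 hours at 37 degrees C. Per-cell GFP summed per well was normalised to unstimulated and stimulated DMSO controls before curve fitting.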
HT1080-NT tox: kills 2HG-producing HT-1080-NT fibrosarcoma cells | HT-1080-NT fibrosarcoma viability, CellTiter-Glo ATP luminescence, 48 h | Potency, µM (doses to about 46.1 µM), inactives show at the top dose activity, negative = less viability, usual class: cytotoxic | 360,000 compounds, 1.6% hits | AID 686970;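 also: NT is the 2HG producing partner of a matched IDH1 knockdown line; 0% = DMSO-treated cells and -100% = media-only wells without cells; nearly all actives have a fitted effect of over 55% in size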
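HT-1080-NT; 750 cells/well; 5% FBS RPMI; 48 h compound, 37 degrees C; CellTiter-Glo luminescence; curve fitting and curve-class assignment.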
ATXN2 expr inh: inhibitors of ATXN2 expression | HEK-293 ATXN2-luciferase reporter, luminescence, 24 h | 360,000 compounds, 0.72% hits | Potency, µM (series often up to 57 µM), for the others: at the highest dose activity change, negative = inhibition, hits mostly inhibitors; also: % is scaled to controls: 0 for no effect and ±100 for the full control effect; nearly all actives have a fitted effect of over 55% in size
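qHTS (up to 57 uM final) was run with 24 h compound exposure of reporter cells at 37 °C. Each well was multiplexed: SteadyGlo luminescence measured ATXN2-luciferase expression after a fluorogenic Gly-Phe-AFC viability readout (25 uM final).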
HT1080 IDH1KD tx: HT-1080 IDH1 knockdown cell toxicity (counter line) | 360,000 compounds, 2% hits | Potency, µM (doses to about 46.1 µM), without a hit: at the highest dose activity, negative = toxicity, usual class: cytotoxic | AID 686971 | HT-1080 IDH1 knockdown viability, ATP luminescence, 48 h;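 also: 0% = DMSO wells and -100% = cell-free medium wells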
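Using the IDH1-knockdown HT-1080 line run in the same batch and compound series as the NT line, viability after 48 h at 37 °C was determined by CellTiter-Glo luminescence and expressed as % activity.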
ATXN viability: reduces viability in counter-screen for ATXN expression inhibitors; 400,000 compounds, 0.49% hits; AID 651635; Potency, µM (highest dose often 56.7 µM), actives largely listed as cytotoxic; S2 cells (HEK-293 line with an ATXN2-luciferase reporter) viability, CellTiter-Fluor protease fluorescence, 24 h; also: nearly all actives have a fitted effect of over 40% in size
* hit, by the source's call; i = inactive; ? = inconclusive; · = no result shown; [ ] = dose if it differs, or a comment. Calls follow the shape of the dose curve; as a rule, active = well fitted curve in the direction sought with a large enough effect; inconclusive = small, poorly fitted or top-dose-only effect, or another doubt; inactive = no such curve, though single readings can be large; an effect the other way counts as inactive or inconclusive. Potency is read from the fitted curve at half-maximal effect.

SMILES | HepG2 tox | TGFb SMAD3 inh | HT1080-NT tox | ATXN2 expr inh | HT1080 IDH1KD tx | ATXN viability
CCCNCC1C(Oc2ccc(Cl)cc2Cl)C(=O)N1c1cccc(C)c1C (configuration not stated) | -104% | ? | ? | · | ? | ?
Cc1ccc(N2CCN(C3C(=O)Nc4ccccc4-n4nnnc43)CC2)cc1 (configuration not stated) | · | · | -4% | · | -9% | ·
CCC(=O)N1CCc2cc(CNC(=O)Nc3cc(OC)c(OC)c(OC)c3)ccc21 | 6% | 33% | · | -6% | · | i
Cc1cccc2c(C(O)c3cn(C)c4ccccc34)c[nH]c12 (configuration not stated) | -35% | ? | · | · | · | ·
O=C(Nc1ccc(Cl)cc1)N1CCCN(Cc2ccc(F)cc2)C1 | 11µM* | ? | ? | ? | ? | ?
COc1cc(C2Nc3ccccc3C(=O)N2Cc2ccccc2)ccc1OCc1ccccc1 (configuration not stated) | -20% | ? | · | · | · | ·
CCOC(=O)c1c(NC(=O)c2ccc(S(=O)(=O)N3CCCC(C)C3)cc2)sc2c1CC(C)(C)NC2(C)C (configuration not stated) | 13µM* | ? | · | ? | · | ·
COc1ccc2c(-c3ccc(OCCN4CCCCC4)cc3)c(-c3ccccc3OC)sc2c1 | 13µM* | ? | ? | ? | ? | ·
O=C(CC1NCCNC1=O)Nc1ccccc1F (configuration not stated) | 8% | 5% | · | 10% | · | i
CCOc1cccc(/C=N/Nc2ccc(S(=O)(=O)N(CC)CC)cn2)c1O | -11% | 0% | ? | ? | 2.6µM* | ?
C/C(=N\N=C(N)N)c1ccc(Cl)c(Cl)c1 | -59% | ? | 23µM* | -31% | 18µM* | i
Cc1ccc(S(=O)(=O)Nc2ccc(Cl)cc2)cc1NC(=O)c1cc2c(s1)CCCC2 | -36% | 13µM* | ? | -14% | ? | ?
O=C1c2ccccc2S(=O)(=O)N1Cc1nc2ccccc2s1 | -5% | -6% | 5% | 4µM* | 5% | i
COc1cc(CN2C(=O)CC[C@@H]3CN(Cc4ccccn4)CC[C@@H]32)cc(OC)c1OC | · | · | · | · | · | i
O=C(c1ccco1)N1N=C(c2ccc(Br)cc2)CC1(O)C(F)(F)F (configuration not stated) | -41% | 7.9µM* | -7% | 3% | ? | i
O=C(OCC12CC3CC(CC(C3)C1)C2)c1ccc(NCc2cc(O)ccc2O)cc1 | 11µM* | ? | ? | 10µM* | 21µM* | 13µM*
Cc1ccc(NS(=O)(=O)c2ccc3c(c2)CCC(=O)N3)cc1 | -27% | 17% | -4% | 3% | 2% | i
CCN(CC)CCNC(=O)c1ccc(NC(=O)c2ccc(Cl)c(S(=O)(=O)N3CCCCCC3)c2)cc1 | -78% | ? | ? | ? | 21µM* | i
CCOC(=O)c1[nH]c2ccc(F)cc2c1NC(=O)C(C)N1CCc2cc(OC)c(OC)cc2C1 (configuration not stated) | -8% | -20% | ? | -21% | 16µM* | ?
CCOC(=O)N1CCN(C(=O)c2cccc(N3C(=O)NC4CC3(C)Oc3ccc(Cl)cc34)c2)CC1 (configuration not stated) | -4% | -23% | 7.3µM* | -24% | 7.3µM* | i
COCc1c(C(=O)NC2CCCCCC2)cnn1-c1nccc(-c2cc(C)sc2C)n1 | · | · | · | · | · | i
O=C(Nc1ccccn1)c1cc2ccccc2o1 | 7.9µM* | 0% | ? | 16µM* | ? | i
COc1cc(Nc2ccn3nc(-c4ccccc4Cl)cc3n2)cc(OC)c1OC | -47% | ? | 23µM* | -36% | -21% | ?
O=C(O)c1cccc(Cn2c(Cl)c(/C=N/NC(=O)c3ccc(O)cc3)sc2=O)c1 | -17% | -2% | 2% | 3% | -2% | i
Cn1c(NCc2ccccc2F)nc2ccccc21 | -16% | ? | · | 19% | · | i
SMILES | HepG2 tox | TGFb SMAD3 inh | HT1080-NT tox | ATXN2 expr inh | HT1080 IDH1KD tx | ATXN viability
CCCCNc1c(-c2ccc(SC(C)CC)c(OC)c2)nc2ccc(C)cn12 (configuration not stated) | 20µM* | ? | -16% | ? | ? | ?
CC(=O)OC[C@@H]1CN(Cc2ccccc2)C[C@H](n2cnc3c(Nc4ccccc4)ncnc32)O1 | 16µM* | -30% | -6% | 8% | 1% | i
COc1ccc(C2C(=O)N(C3CCCCCC3)CC(=O)N2Cc2ccc(C)cc2)cc1 (configuration not stated) | 0% | -10% | · | · | · | ·
CCCCNC(=O)c1onc(CSc2cccc(OC)c2)c1C(=O)NCCCC | -3% | ? | 0% | 2% | 3% | i
N#CCCN(Cc1ccccc1)C(C(=O)NC1CCCCC1)c1cc2ccccc2o1 (configuration not stated) | 3% | 13µM* | -25% | -39% | ? | ·
COC(=O)C1=C(C)N(Cc2ccccc2)C(=NCc2ccccc2)N[C@H]1c1cccc(F)c1 | -112% | ? | -20% | ? | -13% | ·
O=C(NCCCO)c1cc2ccccc2[nH]1 | -3% | -7% | 5% | -20%[11.3 µM] | 4% | i
CCC(=O)NC(c1ccc(C)cc1)c1cc([N+](=O)[O-])c2cccnc2c1O (configuration not stated) | -9% | ? | 16µM* | ? | 13µM* | i
COc1ccc(-c2onc(C)c2C)cc1S(=O)(=O)N1c2ccccc2CC1C (configuration not stated) | -23% | ? | · | · | · | ·
Cc1ccc2nc(Cl)c3cc(C(=O)N(CCN(C)C)Cc4ccco4)sc3c2c1 | -42% | ? | ? | ? | 23µM* | ?
CCOc1ccc(Sc2cc(C(=O)NC(C)CC)c3ccccc3n2)cc1 (configuration not stated) | 4% | -4% | · | 10% | · | i
CC=C1NC(=O)[C@H]2CSSCCC=C[C@H](CC(=O)N[C@H](C(C)C)C(=O)N2)OC(=O)[C@H](C(C)C)NC1=O | · | · | · | 5% | · | ·

High-throughput results deposited in PubChem BioAssay by National Center for Advancing Translational Sciences (NCATS).
